# Inconclusive results are not listed. Where a call stands in place of a potency, no number is given. A number with no mark means an inactive call. Calls of active or inactive are those of the source. The call rests on the fitted dose curve; in most records, active means well fitted inhibition curve with a large enough effect; inconclusive means small, poorly fitted or top-dose-only effect; inactive means flat fitted curve, though single readings scatter.
# Assays:
# [1] = test system: CRL-7250; assay: Cytotoxic Profiling of Annotated Libraries Using Quantitative High-Throughput Screening (AID 1296008); details: Five cell lines viability, CellTiter-Glo ATP luminescence, 48-72 h; max response: active compounds read low; further: potency means the concentration at half of the fitted maximal effect
# How it was run: (§1)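 Cells exposed to compounds for 48 or 72 hr at 37 degrees Celsius. Viability read as ATP-coupled luminescence with CellTiter-Glo after 10 min at room temperature.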
# [2] = test system: HEK293; assay: as above; details: Five cell lines viability, CellTiter-Glo ATP luminescence, 48-72 h; max response: active compounds read low
# How it was run: as §1
# [3] = test system: PC15; assay: qHTS profiling for inhibitors of Plasmodium falciparum proliferation (AID 504749); details: P. falciparum in erythrocytes, SYBR Green DNA, 72 h; series mostly up to 28.7 µM
# How it was run: (§2)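 Readout was DNA-dye fluorescence from lysed cultures, ex 485/em 535 nm. Parasitized red cells had grown 72 h with compound; data scaled between 0.29 uM artemisinin and DMSO wells and corrected using vehicle-only plates.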
# [4] = test system: PC26; assay: as above; details: P. falciparum in erythrocytes, SYBR Green DNA, 72 h; series mostly up to 28.7 µM
# How it was run: as §2
# [5] = test system: PC49; assay: as above; details: P. falciparum in erythrocytes, SYBR Green DNA, 72 h; series mostly up to 28.7 µM
# How it was run: as §2
# [6] = test system: SC27B; assay: as above; details: P. falciparum in erythrocytes, SYBR Green DNA, 72 h; series mostly up to 28.7 µM
# How it was run: as §2
# [7] = test system: TAB109; assay: as above; details: P. falciparum in erythrocytes, SYBR Green DNA, 72 h; series mostly up to 28.7 µM
# How it was run: as §2
# [8] = test system: TAB113; assay: as above; details: P. falciparum in erythrocytes, SYBR Green DNA, 72 h; series mostly up to 28.7 µM
# How it was run: as §2
# [9] = test system: TAB165; assay: as above; details: P. falciparum in erythrocytes, SYBR Green DNA, 72 h; series mostly up to 28.7 µM
# How it was run: as §2
# [10] = test system: W2; assay: as above; details: P. falciparum in erythrocytes, SYBR Green DNA, 72 h; series mostly up to 28.7 µM
# How it was run: as §2
# Further: nearly all actives have a fitted effect of over 60% in size.
smiles,measurement,setting,value
CCN1C[C@]2(OC(=O)c3ccccc3NC(C)=O)CC[C@H](OC)[C@@]34[C@H]5CC6[C@@H](OC)C[C@](O)(C(C[C@@H]23)[C@@H]14)[C@@]5(O)[C@@H]6OC,outcome,[1],inactive
same,max response,[2],-8.41%
CCCC[N+]1(C)[C@H]2CC(OC(=O)[C@H](CO)c3ccccc3)C[C@H]1[C@H]1O[C@H]12 (some centres not stated),max response,[1],-3.26%
same,max response,[2],-1.83%
COc1cc2cc(c1Cl)N(C)C(=O)C[C@H](OC(=O)C(C)C)[C@]1(C)O[C@H]1[C@H](C)[C@@H]1C[C@@](O)(NC(=O)O1)[C@H](OC)C=CC=C(C)C2,max response,[1],-68.5%
same,max response,[2],-91.4%
Cc1cc(O)ccc1Cl,Potency,[3],inactive
same,Potency,[4],inactive
same,Potency,[5],inactive
same,Potency,[6],inactive
same,Potency,[7],inactive
same,Potency,[8],inactive
same,Potency,[9],inactive
same,Potency,[10],inactive
same,outcome,[1],inactive
same,max response,[2],0.405%
O=C(O)COc1ccccc1,Potency,[3],inactive
same,Potency,[4],inactive
same,Potency,[5],inactive
same,Potency,[6],inactive
same,Potency,[7],inactive
same,Potency,[8],inactive
same,Potency,[9],inactive
same,Potency,[10],inactive
same,max response,[1],4.33%
same,max response,[2],2.38%
CN[C@@H](C)[C@H](O)c1ccccc1,max response,[1],-24.6%
same,outcome,[2],inactive
O=C(O)C(Cl)Cl,Potency,[3],inactive
same,Potency,[4],inactive
same,Potency,[5],inactive
same,Potency,[6],inactive
same,Potency,[7],inactive
same,Potency,[8],inactive
same,Potency,[9],inactive
same,Potency,[10],inactive
same,outcome,[1],inactive
same,outcome,[2],inactive
O=C(Oc1ccc([N+](=O)[O-])cc1)N1CCC(C(O)(c2ccc3c(c2)OCO3)c2ccc3c(c2)OCO3)CC1,Potency,[1],13.2 µM (active)
same,max response,[2],-16.1%
CCOC(=O)c1c(C(C#N)=CN)c2ccc(Cl)c(Cl)c2n1C,max response,[1],3.66%
same,max response,[2],-12.5%
